According to the OligoGym collection:
Further: reference of the scale not given here.

Each sequence was assayed against PLA2R1 (assay: pooled miR-30 sensor sort-seq; sequence = guide strand). Conditions: shRNA.
In the case of TTATCTGTGGTGAACAGTCCAA, the sensor-assay potency score (higher = more potent) is reported as -0.19. TTACTTTTAAATTTTATCCAGG was tested, and the sensor-assay potency score (higher = more potent) was -0.532. In the case of TTTTGTAACAGAATCCACCATG, the sensor-assay potency score (higher = more potent) is reported as 0.0446. For TTGAGCATTCAACCAAACCATC, the sensor-assay potency score (higher = more potent) was -1.81.

The sequences below were run against PLAA in the same assay as above. Conditions: shRNA.
TTAGTGACAAACATTGGGCTTT showed a sensor-assay potency score (higher = more potent) of 0.657. TTAACTTCTTCTCTTCAGGTGC showed a sensor-assay potency score (higher = more potent) of 0.5. For TAAATCTACAGCATTCACTTAC, the sensor-assay potency score (higher = more potent) was -0.27. For TAACACTCCACTGATAGGCTTC, the sensor-assay potency score (higher = more potent) was 0.424. For TTTTAGATGCAGCTGATCGGTA, the sensor-assay potency score (higher = more potent) was -0.655. Work on TAGACTGAGCTGGAAGTCGGAT yielded a sensor-assay potency score (higher = more potent) of -0.595. For TAATTAGTGACAAACATTGGGC, the sensor-assay potency score (higher = more potent) was -0.357. For TTATTTGAGAATCAACACCTAA, the sensor-assay potency score (higher = more potent) was -0.576. TAGGTCTTGTACTACTTCCAAG was tested, and the sensor-assay potency score (higher = more potent) was -1.39. Work on TTTAACAGTCTTGTCTGCTGAT yielded a sensor-assay potency score (higher = more potent) of 0.5. Sequence TATACTTCAAGACACTCGCCAG has a sensor-assay potency score (higher = more potent) of -0.398. TATTGTGGTCATTTCCACCGGT showed a sensor-assay potency score (higher = more potent) of 0.536.

What follows are sequences tested against PLB1 in the same assay as above. Conditions: shRNA.
With TAGTGGACCAGATCATTGCAGA the sensor-assay potency score (higher = more potent) was -0.927. With TCTATGATCATCTTTCATCTTC the sensor-assay potency score (higher = more potent) was 0.303. Sequence TAAGGTGGTCACATTCTCCAGG has a sensor-assay potency score (higher = more potent) of 0.024. TATTATCTTCCAGTCTTCCTGA showed a sensor-assay potency score (higher = more potent) of 0.718. Work on TTATCTTCCAGTCTTCCTGAAA yielded a sensor-assay potency score (higher = more potent) of -0.752. TTGATCTTGTTTTCAAACTTAT showed a sensor-assay potency score (higher = more potent) of -0.907. For TATTGTTCCAGAGAGCACTGGC, the sensor-assay potency score (higher = more potent) was 0.63. Sequence ATACTGTGTGGTGACATCGGGG has a sensor-assay potency score (higher = more potent) of -1.03. Work on TTGAAAGTCAAGTTGCAGGTTC yielded a sensor-assay potency score (higher = more potent) of 0.551. TACAGATTCGAATCTGTGCAGT gave a sensor-assay potency score (higher = more potent) of -0.43. In the case of TACTGTGTGGTGACATCGGGGA, the sensor-assay potency score (higher = more potent) is reported as 0.115. For TTGTTGGAGGTAGTCTTGCGGC, the sensor-assay potency score (higher = more potent) was -0.878.

Each sequence was assayed against PLCB3 in the same assay as above. Conditions: shRNA.
TTGCGCAGGAAGGTGTTCCGGG gave a sensor-assay potency score (higher = more potent) of -0.298. TTGAATAGCTCCTCAGACCAGA gave a sensor-assay potency score (higher = more potent) of -0.311. TTCGATGTAGTTGACAAGCGTG was tested, and the sensor-assay potency score (higher = more potent) was -0.63. TTGTCTGCTGAGAACATCTTCA showed a sensor-assay potency score (higher = more potent) of -0.392. For TACTTTTCGATGAGCAGCCGGG, the sensor-assay potency score (higher = more potent) was -0.993. ATGAAGTTCAAGAACACTGTGT was tested, and the sensor-assay potency score (higher = more potent) was 0.354. For TTTGATGAACTTACTCCCGCGC, the sensor-assay potency score (higher = more potent) was 0.0652. TTGTATTCCACAAACTCCATGG gave a sensor-assay potency score (higher = more potent) of -0.418. TTCGTTGAGTCTCGGGTCGCGT gave a sensor-assay potency score (higher = more potent) of -0.421. In the case of TATTCCACAAACTCCATGGGGC, the sensor-assay potency score (higher = more potent) is reported as -0.0487. TAGTTGGAGGAGTCCACGCGGG gave a sensor-assay potency score (higher = more potent) of -1.09. In the case of AAGAACACTGTGTTCACCGGGT, the sensor-assay potency score (higher = more potent) is reported as 0.656.
